Data taken from PubChem BioAssay.

What follows are compounds tested against PEG-3 (UniProt Q6IN02) (assay: inhibition of PEG-3 promoter-driven reporter – cell-based, HeLa, luciferase, CREF/GAPDH counter-screen panel, dose response (AID 624167)). Settings: CREF/GAPDH counter-screens; HeLa PEG-Prom luciferase reporter, overnight, run 2, dose range 1, at 100 µM (top of the series) unless noted.
Chain of PEG-3 (Q6IN02 whole entry, looked up): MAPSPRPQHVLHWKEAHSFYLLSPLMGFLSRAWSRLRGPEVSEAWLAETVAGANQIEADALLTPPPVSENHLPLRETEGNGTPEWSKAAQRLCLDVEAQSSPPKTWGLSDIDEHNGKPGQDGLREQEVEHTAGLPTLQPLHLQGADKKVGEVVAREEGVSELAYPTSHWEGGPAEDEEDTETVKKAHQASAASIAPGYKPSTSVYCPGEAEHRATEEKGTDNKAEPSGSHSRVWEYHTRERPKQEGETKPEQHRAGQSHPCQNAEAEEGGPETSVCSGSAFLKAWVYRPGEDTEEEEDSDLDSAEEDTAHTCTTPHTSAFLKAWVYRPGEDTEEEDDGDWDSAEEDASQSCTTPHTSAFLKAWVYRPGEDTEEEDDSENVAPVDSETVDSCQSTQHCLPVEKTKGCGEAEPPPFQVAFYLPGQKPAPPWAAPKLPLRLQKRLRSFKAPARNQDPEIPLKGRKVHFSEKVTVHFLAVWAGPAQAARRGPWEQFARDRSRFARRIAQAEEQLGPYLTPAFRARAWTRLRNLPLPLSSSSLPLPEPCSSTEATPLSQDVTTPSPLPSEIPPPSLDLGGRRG

| SMILES | inhibition [%] |
| --- | --- |
| COC1=C(Br)C(=O)c2ncccc2C1=O | 98.6 |
| Cc1ccc(-c2cc3c(N=O)c4ccccc4c-3n[nH]2)cc1 | 86.7 |
| CC(=O)NC(c1ccc(Cl)cc1)c1ccc2cccnc2c1O (centres undefined) | 88.3 |
| CCCCC(=O)NC(c1ccc(OC)cc1)c1ccc2cccnc2c1O (centres undefined) | 80.2 |
| Cc1cccc(C)c1NC(=O)c1nc(S(=O)(=O)Cc2ccccc2)ncc1Cl | 101 |
| CN(C)CC1CCC/C(=C\c2ccc(OC(=O)c3ccc(Cl)cc3)cc2)C1=O (centres undefined) | 99 |
| CCCC(=O)NC(c1ccc(OC)cc1)c1ccc2cccnc2c1O (centres undefined) | 88.5 |
| CN(C)c1ccc(/C=C/c2ccc3c4ccccc4ccc3[n+]2-c2ccccc2)cc1 | 98.8 |
| CN(C)c1ccc(/C=C(\C#N)c2ccccn2)cc1 | 84.6 |
| O=C(O)c1ccc(N/N=C/c2ccc3nccnc3c2)cc1 | 102 |
| Cc1nc(-c2ccc(NC(=O)c3ccco3)cc2)cs1 | 99.3 |
| COc1ccccc1CNCC(O)Cn1c2ccccc2c2ccccc21 (centres undefined) | 98.7 |
| C/C(=N\NC(=O)c1cc(C2CC2)nc2ccccc12)c1ccc(O)cc1O | 61.4 |
| CCc1ccc(/C=C2\SC(=S)N(CCCC(=O)NC3=NCCS3)C2=O)cc1 | 77.5 |
| O=C(Nc1nc2cc3c(cc2s1)OCCO3)C1=COCCO1 | 98 |
| Cc1ccc(-c2nc(-c3ccccn3)no2)cc1Cl | 95.2 |
| CCN(CC)S(=O)(=O)c1cccc(C(=O)N/N=C(\C)c2ccc(O)cc2O)c1 | 69.6 |
| CC(C)Cc1ccc(C(C)C(N)=NCCc2ccccc2)cc1 (centres undefined) | 102 |
| O=C(N/N=C/c1sc(N2CCOCC2)nc1-c1ccccc1)c1cccc(S(=O)(=O)N2CCCC2)c1 | 53.5 |
